Among all 48,000 compounds or so, about 13,000 (27%) showed an effect of 50% or more. Some of the results follow.
System: Wolbachia pipientis
Assay: Anti-Wolbachia Cell-Based Screen
Type: functional
Set-up: scale not given: in the data most compounds retested in dose-response had high values
Settings: 5 µM

In order of rising “Percent Effect” value:
1. Cn1cc(CN2CC[C@H]3O[C@H](C(=O)NCc4ccco4)CC[C@H]32)cn1.O=C(O)C(F)(F)F  -21.14%
2. Cc1ncsc1C(=O)N1CCCC(c2nccn2Cc2cscn2)C1 (stereo not given)  -18.71%
3. OC1(CN2CCC(Cc3ccccc3)CC2)CCC1  -17.41%
4. CC(Cc1ccccn1)N(C)C(=O)c1ncc[nH]1 (stereo not given)  -16.95%
5. COc1ccc(NC(=O)N2CCCC(CO)C2)c(C)c1 (stereo not given)  -14.28%
6. COc1ncccc1C1CC(=O)NCc2nc3ccccn3c21 (stereo not given)  -11.47%
7. O=C(NCc1ccco1)[C@H]1CC[C@@H]2[C@@H](CCN2Cc2cccnc2)O1.O=C(O)C(F)(F)F.O=C(O)C(F)(F)F  -10.47%
8. CC(C)Cc1noc(CN2CCN(c3nccs3)CC2)n1  -10.34%
9. Nc1nc(CN2CCN(c3nccs3)CC2)cs1  -10.1%
10. CCOC(C)c1nc(CN2CCN(c3nccc(C)n3)CC2)cs1 (stereo not given)  -8.527%
11. COCCn1cnc(-c2cc(C(=O)NC(C)C)c3ccccn23)c1  -8.086%
12. O=C(NCc1cccnc1)[C@H]1CC[C@@H]2[C@@H](CCN2c2ncccn2)O1.O=C(O)C(F)(F)F.O=C(O)C(F)(F)F  -7.451%
13. CCC(C(=O)NC1(CN2CCOCC2)CCCC1)n1cccn1 (stereo not given)  -7.135%
14. CC(C)n1ncc2c1NC(=O)CC21C(=O)Nc2c(Cl)cccc21 (stereo not given)  -6.68%
15. CCOCC(O)CN1CCN(C(=O)c2ccsc2)CC1 (stereo not given)  -6.282%
16. C1=CCN(c2nc(CC3CC3)nc3c2CCN(C2CCOCC2)CC3)C1  -5.944%
17. CCOCCN1CCN(CC2(O)CCCCC2)CC1  -2.649%
18. Cc1ncsc1C(=O)N1CCCN(Cc2cscn2)CC1  -2.478%
19. CCc1ncc2c(n1)CN(C(=O)CCCc1ccc(OC)cc1)C2  -1.775%
20. Cc1cc(C)c(CNC(=O)N2CCC(N3CCNC3=O)CC2)c(C)c1  -1.308%
21. Cn1c(CNc2c(F)cccc2-n2cccn2)cc(=O)n(C)c1=O  -1.066%
22. COc1coc(CN2CCCC(CCc3ccccc3C)C2)cc1=O (stereo not given)  -0.7566%
23. Nc1cc(N2CCCC(Cc3ccc(F)cc3F)(C(=O)O)C2)ncn1 (stereo not given)  -0.2204%
24. CCOCC(O)CN1CCN(C(=O)c2cnc3n[nH]c(C)c3c2)CC1 (stereo not given)  -0.1708%
25. COc1cccc(-c2noc(-c3ccc(N4CC(N)C4)nc3)n2)c1OC  0.2823%
26. CNS(=O)(=O)CC(=O)N(C1CC1)C1Cc2ccccc2C1  0.4054%
27. Cc1ccc(S(=O)(=O)NCC2(O)CCOc3ccccc32)s1 (stereo not given)  0.721%
28. CCN(CC)c1ccc(CNS(=O)(=O)C2CCOCC2)cc1F  0.7913%
29. CCOCC(O)CN1CCN(C(=O)c2cccc(F)c2)CC1 (stereo not given)  0.952%
30. CCc1nccn1C1CCCN(C(=O)CCCNc2ncccn2)C1 (stereo not given)  1.367%
31. CN(C)CC(C)(O)CNC(=O)Nc1sc2ccccc2c1Cl (stereo not given)  1.378%
32. O=C(CCCNc1ncccn1)N1CCCC(n2cccn2)C1 (stereo not given)  2.216%
33. CCOCC(O)CN1CCN(C(=O)c2ccncc2)CC1 (stereo not given)  2.226%
34. CS(=O)(=O)N1CC[C@H]2O[C@H](C(=O)NCCc3ccccn3)CC[C@H]21.O=C(O)C(F)(F)F  2.249%
35. COc1cccc(C(=O)N2CCN(CC(O)c3ccccc3)CC2)c1 (stereo not given)  2.631%
36. O=C(N[C@@H]1CCN(C(=O)C2CCOCC2)C[C@H]1O)c1ccccn1  2.955%
37. Cn1cc(CN2CC[C@H]3O[C@@H](C(=O)NC4CC4)CC[C@H]32)cn1.O=C(O)C(F)(F)F.O=C(O)C(F)(F)F  2.978%
38. Clc1cccc(C(NCc2ncc[nH]2)c2ccccn2)c1 (stereo not given)  3.902%
39. COc1cccc(C(O)CN2CCN(C(=O)c3ccsc3)CC2)c1 (stereo not given)  4.323%
40. Cc1cnc(C(=O)N2CCCN(Cc3csc(C)n3)CC2)cn1  7.438%
41. CCCc1noc(CN2CCN(CCC(C)C)CC2)n1  7.482%
42. c1csc(-c2cc(CN3CCN(c4nccs4)CC3)no2)c1  7.977%
43. O=C(O)C(F)(F)F.O=C([C@@H]1CC[C@@H]2[C@@H](CCN2Cc2ccoc2)O1)N1CCCC1  8.52%
44. O=C(CNc1cccc(S(=O)(=O)C(F)F)c1)Nc1ccccc1  9.714%
45. O=C(C1CCOCC1)N1CCOC(CC2CCCCC2)C1 (stereo not given)  10.22%
46. Fc1cccnc1OC[C@@]12CCO[C@@H]1CCN(CC1CCOCC1)C2.O=C(O)C(F)(F)F.O=C(O)C(F)(F)F  11.98%
47. O=C(NCc1cccs1)[C@H]1CC[C@@H]2[C@@H](CCN2c2ncccn2)O1.O=C(O)C(F)(F)F  16.99%
48. CC(C#N)CN(C)C(=O)c1cn(-c2ccc(Br)cc2)cn1 (stereo not given)  17.58%
49. Cc1cnc(C(=O)N2CCN(Cc3csc(C)n3)CC2)cn1  75.58%
50. OC1(CN2CCC(Cc3ncccn3)CC2)CCOCC1  87.8%
51. CCOCC(O)CN1CCN(C(=O)c2cccc(OC)c2)CC1 (stereo not given)  88.95%
52. CCc1noc(CN2CCN(c3nccs3)CC2)n1  91.95%
53. O=C(NCc1cccs1)[C@H]1CC[C@@H]2[C@@H](CCN2Cc2ccoc2)O1.O=C(O)C(F)(F)F  94.68%
54. O=C(C1CCOCC1)N1CCOCC(Cc2ncccn2)C1 (stereo not given)  97.13%
55. CCOCC(O)CN1CCN(C(=O)c2cc(F)cc(F)c2)CC1 (stereo not given)  99.72%
56. O=C(NCCc1ccccn1)[C@@H]1CC[C@@H]2[C@@H](CCN2Cc2ccoc2)O1.O=C(O)C(F)(F)F.O=C(O)C(F)(F)F  100.1%
57. CCCc1noc(CN2CCN(c3nccs3)CC2)n1  101%
58. CCOCC(O)CN1CCN(C(=O)c2ccc(OC)cc2)CC1 (stereo not given)  101.3%
59. Cc1nccn1C1CCCN(C(=O)CCCNc2ncccn2)C1 (stereo not given)  106.9%
60. Cc1nc(C)n(C2CCCN(C(=O)CCCNc3ncccn3)C2)n1 (stereo not given)  110%
61. O=C(Nc1cnccn1)[C@H]1CC[C@@H]2[C@@H](CCN2Cc2ccoc2)O1.O=C(O)C(F)(F)F  111.7%
62. OC1(CN2CCC(Cc3ncccn3)CC2)CCCCC1  116.2%
63. Cn1cc(CN2CC[C@H]3O[C@H](C(=O)Nc4cnccn4)CC[C@H]32)cn1.O=C(O)C(F)(F)F  123.6%
64. Cc1ncsc1C(=O)N1CCN(Cc2cscn2)CC1  129.9%
65. Cc1nc(CN2CCN(C(=O)c3scnc3C)CC2)cs1  142.4%
